# Assay results published in article PMC7862700, “An all-to-all approach to the identification of sequence-specific readers for epigenetic DNA modifications on cytosine”.
# What was measured:
# Assay in all cases: DAPPL (digital affinity profiling via proximity ligation, sequencing); 10 mM Tris-HCl pH 7.5, 50 mM NaCl, 1 mM DTT, 4% glycerol, room temperature, 30 min; GST-TFs on glutathione beads, 16-mer random dsDNA library, 0.1% formaldehyde crosslink after washing; high values mean tight binding
# FLI1 = target: T1, FLI1 (Homo sapiens, UniProt Q01543 1-452); conditions: protein: recombinant; tags: N-terminal GST; dsDNA, one strand shown
# T1 sequence: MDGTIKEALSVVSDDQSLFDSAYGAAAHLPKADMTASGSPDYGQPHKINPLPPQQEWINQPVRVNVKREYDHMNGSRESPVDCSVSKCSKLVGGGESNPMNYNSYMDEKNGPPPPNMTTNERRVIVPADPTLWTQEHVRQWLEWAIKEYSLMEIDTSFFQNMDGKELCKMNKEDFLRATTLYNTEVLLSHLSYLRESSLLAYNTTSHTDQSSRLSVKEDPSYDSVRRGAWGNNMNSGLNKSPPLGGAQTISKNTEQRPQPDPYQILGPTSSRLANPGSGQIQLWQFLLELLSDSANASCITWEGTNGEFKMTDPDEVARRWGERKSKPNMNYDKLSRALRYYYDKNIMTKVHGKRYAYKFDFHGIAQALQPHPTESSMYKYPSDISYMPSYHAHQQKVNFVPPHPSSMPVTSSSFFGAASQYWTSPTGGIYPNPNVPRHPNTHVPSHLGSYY
# How it was run: (§1)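 Pools of DNA-barcoded human transcription factors, expressed in yeast as GST fusions on glutathione beads and combined with a tag-only sample, were incubated with 200 nmole of a 16-mer random double-stranded DNA library. Incubation took 30 min at room temperature in Tris/NaCl/DTT/glycerol buffer and was followed by washing, 0.1% formaldehyde crosslinking, proximity ligation (BsaI/T4 ligase, 1 h, 37 °C), PCR amplification and sequencing on an Illumina NextSeq500. Binding signal is the ratio of a hexamer's read frequency for a factor to its frequency for the tag-only sample.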
# ELK1 = target: T2, ELK1 (Homo sapiens, UniProt P19419 1-428); conditions: protein: recombinant; tags: N-terminal GST; dsDNA, one strand shown
# T2 sequence: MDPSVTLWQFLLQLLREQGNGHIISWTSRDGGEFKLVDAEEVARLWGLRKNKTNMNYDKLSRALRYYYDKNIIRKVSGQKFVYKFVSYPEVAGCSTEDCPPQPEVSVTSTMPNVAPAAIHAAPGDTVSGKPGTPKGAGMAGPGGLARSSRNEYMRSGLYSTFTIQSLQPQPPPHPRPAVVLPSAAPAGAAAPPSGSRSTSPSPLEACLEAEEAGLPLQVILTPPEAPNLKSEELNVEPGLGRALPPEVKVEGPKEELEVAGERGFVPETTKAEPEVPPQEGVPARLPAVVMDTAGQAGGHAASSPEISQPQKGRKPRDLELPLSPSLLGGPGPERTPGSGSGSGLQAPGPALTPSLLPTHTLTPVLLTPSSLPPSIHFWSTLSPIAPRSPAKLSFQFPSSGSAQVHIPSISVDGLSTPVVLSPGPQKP
# How it was run: as §1
# GABPA = target: T3, GABPA (Homo sapiens, UniProt Q06546 1-454); conditions: protein: recombinant; tags: N-terminal GST; dsDNA, one strand shown
# T3 sequence: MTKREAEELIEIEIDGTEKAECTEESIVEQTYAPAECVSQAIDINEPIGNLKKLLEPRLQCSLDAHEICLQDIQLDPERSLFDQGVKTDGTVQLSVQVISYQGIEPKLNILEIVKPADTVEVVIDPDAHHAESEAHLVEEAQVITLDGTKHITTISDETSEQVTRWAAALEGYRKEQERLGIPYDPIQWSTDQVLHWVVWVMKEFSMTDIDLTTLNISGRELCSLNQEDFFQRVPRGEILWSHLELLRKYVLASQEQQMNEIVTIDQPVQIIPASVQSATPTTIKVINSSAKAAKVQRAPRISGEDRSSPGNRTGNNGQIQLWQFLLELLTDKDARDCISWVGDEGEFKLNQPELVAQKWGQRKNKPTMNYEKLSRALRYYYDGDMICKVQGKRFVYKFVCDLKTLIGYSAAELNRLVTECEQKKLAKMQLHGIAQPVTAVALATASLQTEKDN
# How it was run: as §1
# ERG = target: T4, ERG (Homo sapiens, UniProt P11308 1-479); conditions: protein: recombinant; tags: N-terminal GST; dsDNA, one strand shown
# T4 sequence: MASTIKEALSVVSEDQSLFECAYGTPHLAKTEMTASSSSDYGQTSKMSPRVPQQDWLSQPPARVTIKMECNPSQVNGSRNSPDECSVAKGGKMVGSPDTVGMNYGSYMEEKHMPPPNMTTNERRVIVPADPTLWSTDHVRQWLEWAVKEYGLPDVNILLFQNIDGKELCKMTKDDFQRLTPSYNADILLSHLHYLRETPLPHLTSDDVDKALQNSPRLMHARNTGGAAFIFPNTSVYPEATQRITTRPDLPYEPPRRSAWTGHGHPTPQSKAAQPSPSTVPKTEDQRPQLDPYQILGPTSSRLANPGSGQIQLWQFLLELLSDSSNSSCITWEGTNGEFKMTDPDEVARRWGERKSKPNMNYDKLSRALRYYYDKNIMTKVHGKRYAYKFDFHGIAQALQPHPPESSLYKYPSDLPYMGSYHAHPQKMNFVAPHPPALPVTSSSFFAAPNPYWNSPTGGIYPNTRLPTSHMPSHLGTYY
# How it was run: as §1
# ELF1 = ELF1 (Homo sapiens, UniProt P32519 1-619); conditions: protein: recombinant; tags: N-terminal GST; dsDNA, one strand shown
# How it was run: as §1
# EHF = target: T5, EHF (Homo sapiens, UniProt Q9NZC4 1-300); conditions: protein: recombinant; tags: N-terminal GST; dsDNA, one strand shown
# T5 sequence: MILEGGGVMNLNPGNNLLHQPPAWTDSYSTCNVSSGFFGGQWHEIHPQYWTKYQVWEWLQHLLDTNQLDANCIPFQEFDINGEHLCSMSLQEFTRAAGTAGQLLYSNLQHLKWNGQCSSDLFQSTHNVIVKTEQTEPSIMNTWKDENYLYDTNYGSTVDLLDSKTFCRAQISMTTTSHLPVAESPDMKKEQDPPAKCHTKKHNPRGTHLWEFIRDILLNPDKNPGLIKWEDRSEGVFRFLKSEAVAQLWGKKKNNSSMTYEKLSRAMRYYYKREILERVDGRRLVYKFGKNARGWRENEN
# How it was run: as §1
# SPI1 = SPI1 (Homo sapiens, UniProt P17947 1-270); conditions: protein: recombinant; tags: N-terminal GST; dsDNA, one strand shown
# How it was run: as §1
# SPIB = SPIB (Homo sapiens, UniProt Q01892 1-262); conditions: protein: recombinant; tags: N-terminal GST; dsDNA, one strand shown
# How it was run: as §1
# ELK3 = target: T6, ELK3 (Homo sapiens, UniProt P41970 1-407); conditions: protein: recombinant; tags: N-terminal GST; dsDNA, one strand shown
# T6 sequence: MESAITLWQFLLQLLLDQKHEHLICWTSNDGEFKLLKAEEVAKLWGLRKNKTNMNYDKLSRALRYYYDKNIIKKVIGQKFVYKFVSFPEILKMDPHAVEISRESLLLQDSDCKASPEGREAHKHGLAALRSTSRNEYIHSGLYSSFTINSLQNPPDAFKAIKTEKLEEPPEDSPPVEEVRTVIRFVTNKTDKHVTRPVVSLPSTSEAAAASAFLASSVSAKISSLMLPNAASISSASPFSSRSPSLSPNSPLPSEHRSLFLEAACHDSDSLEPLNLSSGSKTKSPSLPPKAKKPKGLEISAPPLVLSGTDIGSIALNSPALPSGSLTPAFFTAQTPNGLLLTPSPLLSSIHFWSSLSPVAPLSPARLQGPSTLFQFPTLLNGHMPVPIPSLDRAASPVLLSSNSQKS
# How it was run: as §1
# FEV = target: T7, FEV (Homo sapiens, UniProt Q99581 1-238); conditions: protein: recombinant; tags: N-terminal GST; dsDNA, one strand shown
# T7 sequence: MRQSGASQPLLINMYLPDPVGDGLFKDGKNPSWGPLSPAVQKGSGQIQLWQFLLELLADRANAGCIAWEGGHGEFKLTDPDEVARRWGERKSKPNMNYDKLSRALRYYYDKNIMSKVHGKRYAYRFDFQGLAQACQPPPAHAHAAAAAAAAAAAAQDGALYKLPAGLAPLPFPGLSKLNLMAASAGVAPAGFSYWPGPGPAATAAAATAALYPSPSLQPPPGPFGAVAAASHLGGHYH
# How it was run: as §1
# ETV5 = ETV5 (Homo sapiens, UniProt P41161 1-510); conditions: protein: recombinant; tags: N-terminal GST; dsDNA, one strand shown
# How it was run: as §1
# HSF1 = HSF1 (Homo sapiens, UniProt Q00613 1-529); conditions: protein: recombinant; tags: N-terminal GST; chain copies: 3; dsDNA, one strand shown
# How it was run: as §1
# SPIC = target: T8, SPIC (Homo sapiens, UniProt Q8N5J4 1-248); conditions: protein: recombinant; tags: N-terminal GST; dsDNA, one strand shown
# T8 sequence: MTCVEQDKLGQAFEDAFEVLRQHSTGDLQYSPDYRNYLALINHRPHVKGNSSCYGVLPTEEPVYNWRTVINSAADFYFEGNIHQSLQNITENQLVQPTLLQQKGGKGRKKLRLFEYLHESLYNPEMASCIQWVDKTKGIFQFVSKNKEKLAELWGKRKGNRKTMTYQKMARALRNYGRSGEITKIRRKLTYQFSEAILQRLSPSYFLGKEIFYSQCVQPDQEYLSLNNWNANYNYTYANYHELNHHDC
# How it was run: as §1
# ELF4 = ELF4 (Homo sapiens, UniProt Q99607 1-663); conditions: protein: recombinant; tags: N-terminal GST; dsDNA, one strand shown
# How it was run: as §1
# ELK4 = target: T9, ELK4 (Homo sapiens, UniProt P28324-2 1-405); conditions: protein: recombinant; tags: N-terminal GST; dsDNA, one strand shown
# T9 sequence: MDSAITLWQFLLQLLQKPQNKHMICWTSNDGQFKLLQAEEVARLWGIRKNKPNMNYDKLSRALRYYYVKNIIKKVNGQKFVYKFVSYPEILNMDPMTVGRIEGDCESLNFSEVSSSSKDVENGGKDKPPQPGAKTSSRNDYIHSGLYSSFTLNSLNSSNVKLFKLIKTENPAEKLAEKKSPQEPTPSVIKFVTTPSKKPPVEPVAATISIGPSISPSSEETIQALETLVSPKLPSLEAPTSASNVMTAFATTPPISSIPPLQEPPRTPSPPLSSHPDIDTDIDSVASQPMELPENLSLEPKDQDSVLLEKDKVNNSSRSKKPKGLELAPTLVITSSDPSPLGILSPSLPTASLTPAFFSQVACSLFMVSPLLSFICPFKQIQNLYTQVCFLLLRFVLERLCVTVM
# How it was run: as §1
# ETV2 = target: T10, ETV2 (Homo sapiens, UniProt O00321 1-342); conditions: protein: recombinant; tags: N-terminal GST; dsDNA, one strand shown
# T10 sequence: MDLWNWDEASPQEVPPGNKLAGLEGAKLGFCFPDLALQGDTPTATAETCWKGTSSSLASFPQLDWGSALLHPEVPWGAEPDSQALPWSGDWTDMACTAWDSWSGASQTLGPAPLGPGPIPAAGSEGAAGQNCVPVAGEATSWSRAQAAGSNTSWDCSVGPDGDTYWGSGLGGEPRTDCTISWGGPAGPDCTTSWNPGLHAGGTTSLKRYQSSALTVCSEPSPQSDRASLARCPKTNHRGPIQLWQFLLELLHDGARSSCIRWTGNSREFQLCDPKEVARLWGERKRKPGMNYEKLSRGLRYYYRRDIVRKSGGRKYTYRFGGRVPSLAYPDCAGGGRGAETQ
# How it was run: as §1
# ELF3 = target: T11, ELF3 (Homo sapiens, UniProt P78545 1-371); conditions: protein: recombinant; tags: N-terminal GST; dsDNA, one strand shown
# T11 sequence: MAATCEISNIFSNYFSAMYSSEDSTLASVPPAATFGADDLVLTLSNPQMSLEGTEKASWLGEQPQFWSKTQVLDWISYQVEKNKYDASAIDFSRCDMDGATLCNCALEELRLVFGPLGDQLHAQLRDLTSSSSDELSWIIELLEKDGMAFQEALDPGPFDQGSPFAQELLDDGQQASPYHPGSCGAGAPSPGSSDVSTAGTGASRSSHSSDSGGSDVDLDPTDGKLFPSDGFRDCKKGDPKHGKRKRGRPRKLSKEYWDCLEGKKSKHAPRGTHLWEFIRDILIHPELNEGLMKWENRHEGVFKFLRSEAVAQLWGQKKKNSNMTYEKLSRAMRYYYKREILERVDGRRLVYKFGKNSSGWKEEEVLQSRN
# How it was run: as §1
# CRX = CRX (Homo sapiens, UniProt O43186 1-299); conditions: protein: recombinant; tags: N-terminal GST; dsDNA, one strand shown
# How it was run: as §1
# ETV1 = ETV1 (Homo sapiens, UniProt P50549 1-477); conditions: protein: recombinant; tags: N-terminal GST; dsDNA, one strand shown
# How it was run: as §1
# ETV1, sequence (P50549 whole entry): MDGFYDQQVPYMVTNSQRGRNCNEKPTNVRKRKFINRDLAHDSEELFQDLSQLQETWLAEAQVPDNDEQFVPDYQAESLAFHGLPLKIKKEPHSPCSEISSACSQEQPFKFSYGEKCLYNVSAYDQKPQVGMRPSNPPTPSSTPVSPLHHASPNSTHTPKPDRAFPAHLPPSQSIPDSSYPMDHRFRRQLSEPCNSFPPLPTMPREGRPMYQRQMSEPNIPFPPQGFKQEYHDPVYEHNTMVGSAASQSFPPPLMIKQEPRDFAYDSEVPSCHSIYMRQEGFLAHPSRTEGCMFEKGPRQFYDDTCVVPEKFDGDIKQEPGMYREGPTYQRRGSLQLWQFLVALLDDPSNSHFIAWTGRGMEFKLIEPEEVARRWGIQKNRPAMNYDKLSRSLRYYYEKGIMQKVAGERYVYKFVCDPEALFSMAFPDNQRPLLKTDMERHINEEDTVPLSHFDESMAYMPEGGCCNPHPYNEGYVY
# CRX, sequence (O43186 whole entry): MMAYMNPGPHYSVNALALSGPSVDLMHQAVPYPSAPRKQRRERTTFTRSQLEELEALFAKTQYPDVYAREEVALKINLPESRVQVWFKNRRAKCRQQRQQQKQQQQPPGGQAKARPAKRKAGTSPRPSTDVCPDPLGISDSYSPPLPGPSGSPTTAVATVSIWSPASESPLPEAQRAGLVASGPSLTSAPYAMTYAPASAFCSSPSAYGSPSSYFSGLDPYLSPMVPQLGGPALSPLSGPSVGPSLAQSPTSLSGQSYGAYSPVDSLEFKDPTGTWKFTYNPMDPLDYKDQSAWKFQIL
# ELF4, sequence (Q99607 whole entry): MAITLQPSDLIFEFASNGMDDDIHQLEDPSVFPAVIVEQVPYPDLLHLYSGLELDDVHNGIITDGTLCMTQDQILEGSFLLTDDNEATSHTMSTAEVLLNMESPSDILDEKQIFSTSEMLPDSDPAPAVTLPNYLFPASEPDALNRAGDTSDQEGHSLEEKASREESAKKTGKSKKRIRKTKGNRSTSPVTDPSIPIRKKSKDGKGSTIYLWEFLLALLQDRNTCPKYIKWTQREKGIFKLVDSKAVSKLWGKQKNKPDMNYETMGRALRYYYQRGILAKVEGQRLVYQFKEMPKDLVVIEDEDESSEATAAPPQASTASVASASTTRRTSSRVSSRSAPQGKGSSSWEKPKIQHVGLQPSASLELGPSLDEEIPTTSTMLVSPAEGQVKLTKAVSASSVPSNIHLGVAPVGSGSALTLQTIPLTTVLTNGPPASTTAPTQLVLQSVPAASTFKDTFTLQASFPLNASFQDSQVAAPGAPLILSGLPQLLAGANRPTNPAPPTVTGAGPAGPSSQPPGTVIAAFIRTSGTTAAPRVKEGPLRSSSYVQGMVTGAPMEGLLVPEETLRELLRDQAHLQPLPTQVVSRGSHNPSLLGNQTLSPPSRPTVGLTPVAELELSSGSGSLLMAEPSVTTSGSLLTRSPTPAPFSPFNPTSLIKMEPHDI
# ELF1, sequence (P32519 whole entry): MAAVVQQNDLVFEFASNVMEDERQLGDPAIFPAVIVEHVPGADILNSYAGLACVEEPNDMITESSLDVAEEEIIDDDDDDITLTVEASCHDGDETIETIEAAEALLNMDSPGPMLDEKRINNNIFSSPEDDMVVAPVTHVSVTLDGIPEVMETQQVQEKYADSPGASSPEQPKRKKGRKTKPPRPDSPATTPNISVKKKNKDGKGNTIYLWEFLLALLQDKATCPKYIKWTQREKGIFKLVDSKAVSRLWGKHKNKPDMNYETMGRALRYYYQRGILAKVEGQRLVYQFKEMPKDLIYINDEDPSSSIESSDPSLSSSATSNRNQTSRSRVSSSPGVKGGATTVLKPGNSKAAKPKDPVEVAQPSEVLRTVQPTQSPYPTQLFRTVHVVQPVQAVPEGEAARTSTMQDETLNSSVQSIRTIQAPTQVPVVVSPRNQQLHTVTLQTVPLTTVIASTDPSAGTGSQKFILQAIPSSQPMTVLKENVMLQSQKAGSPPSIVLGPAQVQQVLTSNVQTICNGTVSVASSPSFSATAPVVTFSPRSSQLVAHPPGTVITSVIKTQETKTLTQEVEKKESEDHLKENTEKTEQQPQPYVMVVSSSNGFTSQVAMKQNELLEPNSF
# HSF1, sequence (Q00613 whole entry): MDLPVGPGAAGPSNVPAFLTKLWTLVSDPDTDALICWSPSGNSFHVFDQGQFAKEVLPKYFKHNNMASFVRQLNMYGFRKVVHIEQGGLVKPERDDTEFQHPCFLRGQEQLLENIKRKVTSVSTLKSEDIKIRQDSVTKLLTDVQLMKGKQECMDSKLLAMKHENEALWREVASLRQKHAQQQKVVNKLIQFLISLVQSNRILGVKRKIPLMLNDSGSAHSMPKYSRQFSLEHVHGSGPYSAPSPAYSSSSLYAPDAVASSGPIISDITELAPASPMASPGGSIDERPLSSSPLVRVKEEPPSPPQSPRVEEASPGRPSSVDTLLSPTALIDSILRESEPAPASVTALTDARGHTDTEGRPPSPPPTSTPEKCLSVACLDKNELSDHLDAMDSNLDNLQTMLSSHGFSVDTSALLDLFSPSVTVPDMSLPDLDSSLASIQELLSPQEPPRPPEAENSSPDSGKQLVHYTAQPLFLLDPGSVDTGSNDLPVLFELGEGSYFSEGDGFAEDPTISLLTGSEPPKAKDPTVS
# SPIB, sequence (Q01892 whole entry): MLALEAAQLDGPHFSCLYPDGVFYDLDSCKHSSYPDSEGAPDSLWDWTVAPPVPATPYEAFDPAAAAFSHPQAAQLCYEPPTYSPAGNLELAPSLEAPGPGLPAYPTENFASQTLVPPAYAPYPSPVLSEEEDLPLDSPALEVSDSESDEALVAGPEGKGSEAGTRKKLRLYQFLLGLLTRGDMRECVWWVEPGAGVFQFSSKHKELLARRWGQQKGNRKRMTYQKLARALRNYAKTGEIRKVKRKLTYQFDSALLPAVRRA
# ETV5, sequence (P41161 whole entry): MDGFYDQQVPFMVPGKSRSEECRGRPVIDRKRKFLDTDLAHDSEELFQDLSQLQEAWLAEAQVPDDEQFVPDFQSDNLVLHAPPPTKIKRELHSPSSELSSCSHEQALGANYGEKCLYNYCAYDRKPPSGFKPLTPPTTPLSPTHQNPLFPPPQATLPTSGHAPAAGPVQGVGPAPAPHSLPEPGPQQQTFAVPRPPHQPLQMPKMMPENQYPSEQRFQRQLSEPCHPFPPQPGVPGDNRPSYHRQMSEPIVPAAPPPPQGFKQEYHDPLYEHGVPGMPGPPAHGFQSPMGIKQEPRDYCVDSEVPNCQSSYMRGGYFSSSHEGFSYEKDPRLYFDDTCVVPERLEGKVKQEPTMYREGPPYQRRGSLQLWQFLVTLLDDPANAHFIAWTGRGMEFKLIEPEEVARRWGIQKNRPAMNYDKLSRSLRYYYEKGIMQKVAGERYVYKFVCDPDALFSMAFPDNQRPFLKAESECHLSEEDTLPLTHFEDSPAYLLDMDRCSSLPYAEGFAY
sequence,measurement,setting,value
CTGTTC,binding signal,FLI1,"1.47 fold enrichment (6-mer frequency, TF over GST control)"
same,binding signal,ELK1,"1.42 fold enrichment (6-mer frequency, TF over GST control)"
same,binding signal,GABPA,"1.38 fold enrichment (6-mer frequency, TF over GST control)"
same,binding signal,ERG,"1.39 fold enrichment (6-mer frequency, TF over GST control)"
same,binding signal,ELF1,"1.38 fold enrichment (6-mer frequency, TF over GST control)"
same,binding signal,EHF,"1.47 fold enrichment (6-mer frequency, TF over GST control)"
same,binding signal,SPI1,"1.42 fold enrichment (6-mer frequency, TF over GST control)"
same,binding signal,SPIB,"1.39 fold enrichment (6-mer frequency, TF over GST control)"
same,binding signal,ELK3,"1.47 fold enrichment (6-mer frequency, TF over GST control)"
same,binding signal,FEV,"1.33 fold enrichment (6-mer frequency, TF over GST control)"
same,binding signal,ETV5,"1.39 fold enrichment (6-mer frequency, TF over GST control)"
same,binding signal,HSF1,"1.38 fold enrichment (6-mer frequency, TF over GST control)"
same,binding signal,SPIC,"1.44 fold enrichment (6-mer frequency, TF over GST control)"
same,binding signal,ELF4,"1.42 fold enrichment (6-mer frequency, TF over GST control)"
same,binding signal,ELK4,"1.19 fold enrichment (6-mer frequency, TF over GST control)"
same,binding signal,ETV2,"1.38 fold enrichment (6-mer frequency, TF over GST control)"
same,binding signal,ELF3,"1.63 fold enrichment (6-mer frequency, TF over GST control)"
same,binding signal,CRX,"1.07 fold enrichment (6-mer frequency, TF over GST control)"
same,binding signal,ETV1,"1.46 fold enrichment (6-mer frequency, TF over GST control)"
